Screening data from PubChem.
mHTT CaM bind – disrupts binding of mutant huntingtin to calmodulin. P42858. AlphaScreen His-mHTT/GST-CaM binding, luminescence. inhibition, % at 15 µM. actives 3.6% (n = 190,000);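 further: 0% = both proteins with DMSO and 100% = one protein alone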
Pf apPOL inh – Pf-apPOL DNA polymerase inhibition; AID 1794808; Recombinant Pf-apPOL, molecular beacon fluorescence, 1.5 h; actives 0.25% (n = 210,000); inhibition, % at 10 µM
An asterisk follows results filed as active; i = inactive; / = no result shown. The entries come from a sample that favours hits as a whole. No stated cut-off is given here; in the data, active means inhibition above about 50%; inactive means the rest.

SMILES | mHTT CaM bind | Pf apPOL inh
Cc1ccc(-c2cc(C(F)(F)F)n3ncc(C#N)c3n2)cc1 | -5 | 1
Cc1cccc(-c2noc(C3CCCN3C(=O)COc3ccccc3)n2)c1 (stereo unspecified) | 24 | 0
CC(=O)c1ccc(NC(=O)c2cc3ccccc3o2)cc1 | 0 | -1
CCc1nn(-c2ccc(OC)cc2)c(CC)c1C(=O)N1CCOCC1 | 1 | 0
Cc1ccc(C(Nc2ccccn2)c2ccc3cccnc3c2O)cc1 (stereo unspecified) | 99* | 3
NC(=S)N/N=C/c1c2ccccc2cc2ccccc12 | i | /
O=C(Nc1ccc2snnc2c1)N1CCCC1 | 1 | -2
COc1ccc(Cl)cc1NC(=O)c1ccc(NC(=O)CCC(=O)O)cc1 | 3 | -2
COc1ccc(-c2csc(=Nc3ccccc3)n2CCO)cc1 | 45 | -5
COc1ccc(C(=O)N2CCCC(c3nc(CNC(=O)C(C)C)cs3)C2)cc1F (stereo unspecified) | -8 | -5
CCC(C)NC(=O)N1CCc2cn(CC)c3cccc(c23)C1 (stereo unspecified) | 8 | 1
c1ccc(OCCC2CCNCC2)cc1 | -2 | -4
CC1=C(C#N)C(=O)N(CCO)C(=O)/C1=C\c1ccc(-c2cc(Cl)ccc2Cl)o1 | 37 | -3
COc1ccccc1CNS(=O)(=O)c1ccc2[nH]c3c(c2c1)CCCCC3 | 98* | -5
O=c1[nH]cnc2c1Cc1c(nc[nH]c1=O)O2 | 22 | -6
Cc1nnc(NC(=O)c2ccc(S(=O)(=O)N3CCCC(C)C3)cc2)o1 (stereo unspecified) | 24 | -4
COc1cc(OC)cc(C2=N/C(=C\c3ccc(C)o3)C(=O)O2)c1 | 0 | -4
O=C(c1ccsc1)N1CCCCC1c1nc(-c2cccnc2)no1 (stereo unspecified) | -18 | -6
Nc1ccc2nc(-c3ccccc3Br)[nH]c2c1 | 57* | 8
N#Cc1c(N)nc(SCC(=O)c2ccc(Br)cc2)c(C#N)c1-c1ccccc1 | -8 | -12
O=C(NCc1ccncc1)C1CCc2sc(C(=O)N3CCCC3)cc2C1 (stereo unspecified) | 0 | -8
COCCN=C1Nc2ccccc2NC12CCCN(C(=O)Cc1cccc(OC)c1)C2 (stereo unspecified) | 39 | -3
CN(CC(=O)Nc1cccc(F)c1)S(=O)(=O)c1ccc2[nH]c3c(c2c1)CCCC3 | 42 | -1
CC1(C)C(C=C(Cl)Cl)C1C(=O)NCCc1ccccc1 (stereo unspecified) | -29 | 1
CN(C)c1ccc(NC(=O)c2ccncc2)cc1 | 70* | 1
SMILES | mHTT CaM bind | Pf apPOL inh
CCCC(=O)NC(c1ccccc1Cl)c1ccc2cccnc2c1O (stereo unspecified) | 100* | 0
COc1ccc(CNC(=O)C2CC(=O)N(CCc3ccccc3)C2)cc1 (stereo unspecified) | -6 | -6
COc1ccc(-n2nc(C(=O)N3CCC(C)CC3)c3ccccc3c2=O)c(OC)c1 | 0 | 51*
O=C1c2ccccc2C(=O)N1c1cccc(-c2csc(=Nc3ccccc3)n2CCO)c1 | 31 | -1
CC1=NN(c2ccc(C)c(C)c2)C(=O)/C1=C/c1ccc(N(C)C)c([N+](=O)[O-])c1 | 1 | -4
COCCCN1COc2ccc3c(C)c(-c4ccccc4)c(=O)oc3c2C1 | 12 | -10
Cc1ccc2[nH]c3c(c2c1)CCCC3NCc1ccc(Cl)cc1 (stereo unspecified) | 73* | -4
O=C(c1ccc(F)cc1)N1CCN(c2ccccc2)CC1 | -2 | -3
CNC(=O)C(C)n1cc(C)sc1=NC(=O)c1ccccc1Cl (stereo unspecified) | -1 | 5
COc1ccc(C2C(C(=O)Nc3ccccn3)=C(C)Nc3ncnn32)cc1OC (stereo unspecified) | -3 | -2
COc1ccc(Cc2nnc(NC(=O)Nc3cccc(C(F)(F)F)c3)o2)cc1 | 3 | -10
Cc1scc2nc(C(=O)NCc3ccc(F)cc3)nc(N(C)C)c12 | 87* | -16
CC1CCCCN1CC(O)COCC12CC3CC(CC(C3)C1)C2 (stereo unspecified) | 0 | -5
O=C(O)COc1ccccc1C=C1NC(=S)NC1=O | 4 | -1
Cc1ccccc1-n1nc2c(c1NC(=O)C13CC4CC(CC(C4)C1)C3)CSC2 | 0 | -7
CCOC(=O)N1CCc2nc(NC(=O)c3sc4ccccc4c3Cl)sc2C1 | 53* | -1
CC1(C)CC(=O)C2=C(C1)NC1=C(C(=O)c3ccccc31)C2c1ccc(F)cc1 (stereo unspecified) | 62* | -6
O=C(CN1C(=O)C(c2ccccc2)=NC12CCCCC2)Nc1ccc(F)c(Cl)c1 | 8 | -8
O=C(c1ccc(F)cc1)N1CCN=C1SCc1ccccc1 | -16 | 6
O=C(NCCCN1CCN(c2ccc(F)cc2)CC1)C1CCN(c2ccncc2)CC1 | 6 | -4
COc1ccc(N2CCN(c3ncc4c(n3)CCN(Cc3ccccc3C)C4)CC2)cc1 | 10 | -2
COc1ccc(NC(=O)C2=C(C)NC(=O)NC2c2ccc(OC)cc2OC)c(OC)c1 (stereo unspecified) | 73* | 1
CC1CCCN(C(=O)c2n[nH]c(=O)c3ccccc23)C1 (stereo unspecified) | 0 | -5
CC1=C(C(=O)Nc2ccccn2)C(c2ccc(F)cc2)C2=C(CC(C)(C)CC2=O)N1 (stereo unspecified) | 0 | -9
CC(=O)N1CCc2[nH]c3ccc(C(=O)NCCc4ccc(F)cc4)cc3c2C1 | 52* | -8
SMILES | mHTT CaM bind | Pf apPOL inh
Cc1ccc(S(=O)(=O)N2CCCC(C)(C(=O)NCc3ccccc3C)C2)cc1C (stereo unspecified) | 77* | -4
COCCC(=O)N1CCC(c2nc(C(=O)N3CCCC3)c(C)o2)CC1 | 3 | -4
C[C@H]1[C@@H](NC(=O)c2ccc(Cl)c(C(F)(F)F)c2)CC[C@@]23CCCN2C(=O)CCC[C@@H]13 | 16 | 0
CC(C)(C)c1csc(CN2CCN(CC(=O)NC3CCCCC3)CC2)n1 | 100* | -1
Cc1sc(NC(=O)c2ccccc2)c(C(Nc2ccccn2)c2cccs2)c1C (stereo unspecified) | -9 | 0
O=c1cc(-c2ccccc2[N+](=O)[O-])oc2ccccc12 | 5 | -10
O=C1OC(c2cccc(Cl)c2)=N/C1=C\c1cccs1 | 53* | 4
CC(=O)Oc1ccc2c(c1)OC(=Cc1ccccc1F)C2=O | -1 | -6
Cc1ccc(C(=O)N2CCC(CC(=O)NCCCN(C)c3ccccc3)CC2)cc1 | 51* | -4
c1cc(Nc2ncnc3sc4c(c23)CCC4)ccn1 | 4 | 4
Cc1nc2ccccn2c1-c1csc(NCc2ccccc2)n1 | 36 | -3
COc1ccc(S(=O)(=O)N2CCCC(C)(C(=O)NCc3ccccc3C)C2)cc1 (stereo unspecified) | 0 | -1
N=c1oc2c(Cl)cc(Cl)cc2cc1C(N)=O | 91* | -2
O=C(Nc1ccc(Cl)c(Cl)c1)c1ccc(F)c(S(=O)(=O)NC2CCCC2)c1 | 65* | -3
COc1ccc(C(=O)N2CCN(C(=O)c3ccco3)CC2)cc1 | 1 | -5
CC(NC(=O)c1cn2c(n1)CSCC2)c1ccc(F)cc1 (stereo unspecified) | 93* | -6
Cc1c(C)c(C)c(CSC(=Nc2cc(Cl)ccc2Cl)N2CCOCC2)c(C)c1C | / | 1
COc1ccccc1N1CCN(C(=O)c2ccc(-c3cccnc3)nc2)CC1 | 4 | -2
